# FBW7 act – FBW7 E3 ligase activators, primary screen, biochemical, AlphaScreen, human | F-box/WD repeat-containing protein 7 (Homo sapiens), Q969H0 | 650,000 compounds, 0.13% hits | AlphaScreen FBW7–phospho-cyclin E peptide binding, activator screen | normalized activity (activation), % at 26.1 µM | AID 1259310, 2017; in the data active = normalized activity above about 1.9%;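 note: purified mutant Fbw7 with reduced substrate affinity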
# TEAD-YAP block – TEAD-YAP interaction inhibition, primary screen, TEAD-YAP interaction inhibitor project, luminescence, HEK-TIYL cells; AID 1259422, 2018; TEAD-Gal4/YAP UAS-luciferase luminescence; 640,000 compounds, 1.4% hits; inhibition, % at 9.12 µM; in the data active = inhibition above about 32%;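 note: 0% = median of test compound wells and 100% = reference inhibitor wells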
# GPR151 activ – activators of human GPR151, primary screen, cell-based, PathHunter beta-arrestin, luminescence | PathHunter beta-arrestin GPR151 cells | 650,000 compounds, 1% hits | activation, % at 11.2 µM; in the data active = activation above about 4.9%;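 note: 0% = median of compound wells and 100% = cells with positive control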
# MITF primary – MITF inhibitors, primary screen, biochemical, AlphaScreen, human | Microphthalmia-associated transcription factor (Homo sapiens), O75030 | AlphaScreen MITF homodimerization, bead proximity signal | inhibition, % at 2.6 µM | 650,000 compounds, 0.91% hits; in the data active = inhibition above about 50%;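 note: 0% = vehicle wells with protein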
# Target sequence (O75030 whole entry, looked up): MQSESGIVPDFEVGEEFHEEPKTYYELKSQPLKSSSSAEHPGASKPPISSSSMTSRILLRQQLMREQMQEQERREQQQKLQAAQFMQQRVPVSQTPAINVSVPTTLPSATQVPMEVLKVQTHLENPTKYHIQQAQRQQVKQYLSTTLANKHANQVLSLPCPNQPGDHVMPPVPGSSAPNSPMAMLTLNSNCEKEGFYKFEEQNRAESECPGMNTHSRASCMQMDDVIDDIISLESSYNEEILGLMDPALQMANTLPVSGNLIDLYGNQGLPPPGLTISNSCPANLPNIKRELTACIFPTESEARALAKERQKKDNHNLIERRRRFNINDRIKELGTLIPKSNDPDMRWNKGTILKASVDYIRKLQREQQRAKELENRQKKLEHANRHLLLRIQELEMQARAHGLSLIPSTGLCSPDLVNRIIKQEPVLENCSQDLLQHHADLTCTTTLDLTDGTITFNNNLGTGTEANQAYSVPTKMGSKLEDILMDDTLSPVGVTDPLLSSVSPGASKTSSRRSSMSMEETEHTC
# MITF confirm – MITF inhibitors, retest of hits, confirmation, biochemical, AlphaScreen, triplicate; shares compounds with MITF primary; 4,700 compounds, 16% hits; AlphaScreen MITF homodimerization, biotin/His-MITF beads; inhibition, % at 2.6 µM;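 active = inhibition above a cutoff derived from the DMSO control wells, cut at about 28% in these data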;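 note: 0% = MITF dimer wells with DMSO only; inhibitors lower the bead chemiluminescence by keeping MITF from dimerizing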
# AS interf DR – AlphaScreen optical interference compounds, dose response, counter-screen, biochemical, HTS. shares compounds with MITF primary. AlphaScreen optical interference counterscreen, cell-free. IC50, µM. 480 compounds, 6% hits. AID 1259373, 2018; call rule not given here
# AlphaScreen intf2 – AlphaScreen optical interference compounds, counter-screen for MITF inhibitor project, biochemical, triplicate; AID 1259376, 2018; inhibition, % at 2.6 µM; LysRS AlphaScreen counterscreen, signal interference; shares compounds with MITF primary; 4,700 compounds, 7.6% hits;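 active = inhibition above a cutoff derived from the DMSO control wells, cut at about 30% in these data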
# Numbers without * were called inactive; · = not tested or not shown. An excerpt weighted towards active compounds, which were near 3.5% of everything screened.
SMILES,FBW7 act,TEAD-YAP block,GPR151 activ,MITF primary,MITF confirm,AlphaScreen intf2,others
CSc1nnc(NC(=O)c2ccc(F)cc2)s1,0,-35,-8,-17,·,·,
Cc1nc(NCCCn2ccnc2)cc(-c2cccc(C(F)(F)F)c2)n1,-1,-44,-1,61*,-4,18,
O=C(Nc1nc2ccccc2s1)c1ccc(N2C(=O)CCC2=O)cc1,0,-50,0,-2,·,·,
CCC(C)/C(C)=N\NC(=O)CNC(=O)c1ccc(Cl)cc1 (stereo unspecified),0,12,-1,12,·,·,
COc1ccccc1NC(C)C(=O)N/N=C/c1ccc(Br)cc1 (stereo unspecified),0,6,0,18,·,·,
CCOCC(=O)N1CCC(Cn2cnc3cc(C)c(C)cc32)CC1,0,6,0,66*,4,16,
C=CCc1cc(C)ccc1OCCOCCn1ccnc1,0,-3,1,66*,-2,3,
CCc1ccc(CN2CCN(Cc3ccccc3[N+](=O)[O-])CC2)cc1,0,1,1,74*,9,0,
O=C(Nc1ccc(O)c(-c2nc3ccccc3s2)c1)c1cccc(Oc2ccccc2)c1,0,0,1,61*,3,1,
CC1=C(C(=O)N2CCCC2)C2(CCCCCC2)OC1=O,0,-6,-1,-10,·,·,
COc1ccc(N=C(C)C2=C(O)c3ccccc3C2=O)c(OC)c1,0,-17,2,-6,·,·,
COc1ccc(CN2CCN(Cc3ccc(F)cc3)CC2)cc1OCc1ccccc1,0,-5,0,79*,16,19,
NNC(=O)C(=O)NNc1ccccn1,0,-3,2,70*,74*,101*,
CCCCCOC(=O)c1cc(-c2cc(C(=O)OCCCCC)c3ccccc3n2)nc2ccccc12,0,4,0,-20,·,·,
C=CCNc1nc(-c2ccc(O)cc2)cs1,0,-23,-1,70*,5,22,
COc1ccc(/C=C(/NC(=O)c2ccccc2)C(=O)Nc2ccc(F)cc2)cc1OC,0,4,0,67*,0,11,
Cc1ccc(-c2noc(-c3ccc(C)c(Cl)c3)n2)cc1,0,-11,1,-4,·,·,
C=CCN(CC=C)CC(O)Cn1c(-c2ccccc2)c(-c2ccccc2)c2cc(C)ccc21 (stereo unspecified),0,1,1,-1,·,·,
O=C(O)/C=C/CCCCCCCCC(=O)O,·,·,-9,0,·,·,
COc1cc(OC)cc(C(=O)N2CCN(C3CCN(Cc4ccccc4)CC3)CC2)c1,0,0,-3,59*,1,-3,
COc1ccc(CNCCSc2nccn2C)cc1,0,-6,1,70*,12,15,
NS(=O)(=O)c1ccc(-c2ccc(/C=N/Nc3ccccc3)o2)cc1,1,6,0,12,·,·,
CSc1ccc(CN2CCN(Cc3ccncc3)CC2)cc1,0,6,0,60*,3,-2,
CCOc1ccc(C(=O)N2CCN(c3oc(-c4ccc(Cl)cc4)nc3C#N)CC2)cc1,0,2,2,-3,·,·,
COc1ccc(C2=NN(C(=O)c3cc(OC)c(OC)c(OC)c3)C(c3ccc(OC)c(OC)c3)C2)cc1OC (stereo unspecified),0,21,2,2,·,·,
SMILES,FBW7 act,TEAD-YAP block,GPR151 activ,MITF primary,MITF confirm,AlphaScreen intf2,others
CCOc1ccccc1OCCOCCN1CCN(Cc2ccccc2)CC1,0,5,1,85*,17,20,
C=CCn1c(SCC(=O)N2CCOCC2)nnc1-c1ccccc1O,1,-5,-1,4,·,·,
Cc1cc2oc(=O)cc(CN3CC(C)OC(C)C3)c2cc1Cl (stereo unspecified),0,-2,2,19,·,·,
CCOC(=O)/C(C#N)=C\C1=C(N2CCCC2)CC(C)(C)OC1,0,8,0,-4,·,·,
O=c1c(NC2CC2)c(N2CCN(c3ccc4cccc(-c5ccncc5)c4n3)CC2)c1=O,0,23,2,1,·,·,
CCCNc1nc(-c2c(C)nn(C)c2C)ncc1C,0,2,1,7,·,·,
Cc1c(C#N)c2nc3c(c(-c4ccccc4)c2n1-c1ccccc1)C(=O)CC(C)(C)C3,0,6,0,9,·,·,
Cc1ccc(-c2cnc(N3CCC4(CC3)OCCO4)nc2)cc1,0,-49,-3,3,·,·,
Cc1ccc(C(=O)Nc2ccccc2C#N)c(Cl)c1,1,-32,0,63*,5,7,
C=CCc1ccccc1OCCCNCCCOC,0,2,3,65*,5,13,
CN(CCc1ccccn1)Cc1ccccc1F,0,-1,0,79*,2,19,
CC1CCCCN1c1ncccc1C(=O)N1CCCC1 (stereo unspecified),0,3,-1,10,·,·,
Cc1ccc(-c2csc3nc(C)n(-n4c(C)ccc4C)c(=O)c23)o1,0,7,-1,10,·,·,
Cc1nn(C)c(C)c1-c1nc(C(=O)Nc2ccc(Oc3ccccc3)cc2)cs1,0,-15,1,36,·,·,
Cc1c(Br)c([N+](=O)[O-])nn1CC(=O)n1cccn1,0,2,-1,21,·,·,
Cc1cccc(NC(=O)c2ccc(NS(=O)(=O)c3ccc4[nH]cc(C(=O)O)c(=O)c4c3)cc2)c1,1,5,1,70*,41*,-5,
O=C(NCc1ccco1)C1CC(c2ccccc2F)=NO1 (stereo unspecified),0,5,1,2,·,·,
Cc1ccc(C)c(NCC(O)CN2c3ccccc3Sc3ccccc32)c1 (stereo unspecified),0,6,0,73*,1,3,
COc1ccccc1-c1nnc(SCC(=O)N2CCc3ccccc32)o1,0,6,2,62*,9,-9,
Cc1ccccc1CN1CCN(Cc2ccccc2C(F)(F)F)CC1,0,0,-1,80*,-2,13,
CCCN1CCN(CC(=O)NC(C)c2cccc(Cl)c2)CC1 (stereo unspecified),0,-7,-1,92*,13,22,
c1ccc(OCCOCCN2CCNCC2)cc1,0,3,1,36,·,·,
COc1ccccc1C(=O)NCCn1c(C)cc2ccccc21,0,3,1,-1,·,·,
